Unmarked numbers belong to inactive results.
How the values were obtained:
Experiment in all cases: log2 ratio of Biotin-Ahx-Ub-VS probe labelling (fragment/DMSO); higher = less target engagement (more negative = stronger competition), active = hit call of the paper (q ≤ 0.05, log2 ratio ≤ -1)
Conditions in all cases: compound concentration: 200 uM; treatment time: 3 h
ALG13 = target: T1, ALG13 (UniProt Q9NP73)
T1 sequence (whole entry): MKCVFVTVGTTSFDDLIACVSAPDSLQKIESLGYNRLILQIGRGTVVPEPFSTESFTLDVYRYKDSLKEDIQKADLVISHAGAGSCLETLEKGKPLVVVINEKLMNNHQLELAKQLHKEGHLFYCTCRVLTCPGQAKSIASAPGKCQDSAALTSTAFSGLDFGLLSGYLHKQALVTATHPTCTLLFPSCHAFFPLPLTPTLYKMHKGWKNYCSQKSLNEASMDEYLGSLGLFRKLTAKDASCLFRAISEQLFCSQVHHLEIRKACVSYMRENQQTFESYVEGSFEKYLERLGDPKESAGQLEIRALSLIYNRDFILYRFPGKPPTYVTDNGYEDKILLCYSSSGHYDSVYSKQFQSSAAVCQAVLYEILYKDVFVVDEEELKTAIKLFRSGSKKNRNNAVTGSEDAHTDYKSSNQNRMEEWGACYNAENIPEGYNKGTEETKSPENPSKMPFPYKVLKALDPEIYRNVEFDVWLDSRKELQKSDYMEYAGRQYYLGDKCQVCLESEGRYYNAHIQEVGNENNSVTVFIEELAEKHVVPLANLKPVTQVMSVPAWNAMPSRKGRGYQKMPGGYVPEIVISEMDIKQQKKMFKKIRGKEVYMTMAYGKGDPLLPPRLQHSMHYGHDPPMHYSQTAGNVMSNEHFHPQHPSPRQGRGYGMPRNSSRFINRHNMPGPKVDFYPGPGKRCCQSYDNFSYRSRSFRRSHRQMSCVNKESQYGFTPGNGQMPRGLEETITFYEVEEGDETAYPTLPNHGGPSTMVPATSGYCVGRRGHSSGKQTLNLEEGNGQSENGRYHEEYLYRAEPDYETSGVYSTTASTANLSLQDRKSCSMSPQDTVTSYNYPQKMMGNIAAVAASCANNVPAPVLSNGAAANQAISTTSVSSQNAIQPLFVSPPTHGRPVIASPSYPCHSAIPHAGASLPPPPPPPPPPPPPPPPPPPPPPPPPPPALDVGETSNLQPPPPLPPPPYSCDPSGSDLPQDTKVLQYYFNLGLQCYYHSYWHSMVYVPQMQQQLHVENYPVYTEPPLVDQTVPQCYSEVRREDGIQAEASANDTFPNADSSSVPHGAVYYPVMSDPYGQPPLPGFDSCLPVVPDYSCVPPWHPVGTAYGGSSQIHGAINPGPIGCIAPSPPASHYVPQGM
How it was run: (§1)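 Each value is an average log2 ratio of fragment to vehicle, tested by unpaired t-test. The underlying Spectronaut label-free quantities were global-median-normalised, and only proteins with ≥2 unique peptides were included. Triplicate HEK293T lysate samples (495 µg) were exposed to fragment at 200 µM or vehicle for 3 h, then to Biotin-Ahx-Ub-VS at 0.5 µM final for 1 h, before NeutrAvidin enrichment of labelled DUBs, LysC and trypsin digestion, and diaPASEF LC-MS/MS.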

ATXN3 = ATXN3 (UniProt P54252)
Chain of ATXN3 (P54252 whole entry): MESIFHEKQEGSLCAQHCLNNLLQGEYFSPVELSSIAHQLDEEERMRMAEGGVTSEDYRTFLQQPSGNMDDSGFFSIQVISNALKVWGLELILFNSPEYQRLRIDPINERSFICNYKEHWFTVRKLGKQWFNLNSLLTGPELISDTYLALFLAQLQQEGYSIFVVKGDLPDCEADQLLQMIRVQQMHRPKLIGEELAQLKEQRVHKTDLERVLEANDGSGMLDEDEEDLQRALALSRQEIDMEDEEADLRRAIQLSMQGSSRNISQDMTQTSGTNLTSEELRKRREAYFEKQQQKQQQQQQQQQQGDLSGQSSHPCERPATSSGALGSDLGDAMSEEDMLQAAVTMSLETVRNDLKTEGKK
How it was run: as §1

BAP1 = target: T2, BAP1 (UniProt Q92560)
T2 sequence (whole entry): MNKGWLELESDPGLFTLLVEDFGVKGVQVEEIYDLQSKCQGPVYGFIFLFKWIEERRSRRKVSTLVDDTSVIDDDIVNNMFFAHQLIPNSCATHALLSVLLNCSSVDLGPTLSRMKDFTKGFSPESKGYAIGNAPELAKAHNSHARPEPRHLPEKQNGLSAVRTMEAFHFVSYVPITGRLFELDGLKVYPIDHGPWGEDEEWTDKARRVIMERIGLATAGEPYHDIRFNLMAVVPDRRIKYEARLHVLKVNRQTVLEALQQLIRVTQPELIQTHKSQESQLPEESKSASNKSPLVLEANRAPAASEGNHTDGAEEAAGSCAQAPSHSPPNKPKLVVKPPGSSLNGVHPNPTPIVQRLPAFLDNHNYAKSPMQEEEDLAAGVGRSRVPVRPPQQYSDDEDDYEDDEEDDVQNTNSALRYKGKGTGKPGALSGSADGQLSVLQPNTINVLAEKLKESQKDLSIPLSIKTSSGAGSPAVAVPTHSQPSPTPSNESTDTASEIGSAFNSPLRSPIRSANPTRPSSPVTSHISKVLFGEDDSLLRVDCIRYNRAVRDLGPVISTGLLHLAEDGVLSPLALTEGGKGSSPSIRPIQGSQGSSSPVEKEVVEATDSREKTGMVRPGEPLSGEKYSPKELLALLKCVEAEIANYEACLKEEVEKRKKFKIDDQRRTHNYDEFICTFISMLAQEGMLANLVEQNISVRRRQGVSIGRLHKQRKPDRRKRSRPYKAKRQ
How it was run: as §1

EIF3F = EIF3F (UniProt O00303)
Chain of EIF3F (O00303 whole entry): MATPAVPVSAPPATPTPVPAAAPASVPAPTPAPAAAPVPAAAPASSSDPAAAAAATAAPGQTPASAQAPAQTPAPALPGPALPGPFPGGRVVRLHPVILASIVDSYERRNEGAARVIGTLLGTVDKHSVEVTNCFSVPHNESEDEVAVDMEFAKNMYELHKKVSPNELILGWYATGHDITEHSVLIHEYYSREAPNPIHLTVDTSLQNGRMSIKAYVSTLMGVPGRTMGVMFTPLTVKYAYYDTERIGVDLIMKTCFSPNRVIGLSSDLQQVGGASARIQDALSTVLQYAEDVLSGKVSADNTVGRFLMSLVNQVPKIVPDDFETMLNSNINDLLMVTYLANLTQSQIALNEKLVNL
How it was run: as §1

EIF3H = EIF3H (UniProt O15372)
Chain of EIF3H (O15372 whole entry): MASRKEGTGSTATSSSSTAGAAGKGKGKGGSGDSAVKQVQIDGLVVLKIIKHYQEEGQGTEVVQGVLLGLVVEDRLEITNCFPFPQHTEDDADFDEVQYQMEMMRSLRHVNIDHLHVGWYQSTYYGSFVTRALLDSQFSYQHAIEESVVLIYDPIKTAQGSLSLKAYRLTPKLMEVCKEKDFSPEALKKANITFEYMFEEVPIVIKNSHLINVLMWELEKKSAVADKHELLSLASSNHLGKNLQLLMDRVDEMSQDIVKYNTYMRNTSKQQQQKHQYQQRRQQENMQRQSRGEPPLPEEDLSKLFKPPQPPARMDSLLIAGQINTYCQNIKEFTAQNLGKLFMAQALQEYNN
How it was run: as §1

FAM105A = target: T3, FAM105A (UniProt Q9NUU6)
T3 sequence (whole entry): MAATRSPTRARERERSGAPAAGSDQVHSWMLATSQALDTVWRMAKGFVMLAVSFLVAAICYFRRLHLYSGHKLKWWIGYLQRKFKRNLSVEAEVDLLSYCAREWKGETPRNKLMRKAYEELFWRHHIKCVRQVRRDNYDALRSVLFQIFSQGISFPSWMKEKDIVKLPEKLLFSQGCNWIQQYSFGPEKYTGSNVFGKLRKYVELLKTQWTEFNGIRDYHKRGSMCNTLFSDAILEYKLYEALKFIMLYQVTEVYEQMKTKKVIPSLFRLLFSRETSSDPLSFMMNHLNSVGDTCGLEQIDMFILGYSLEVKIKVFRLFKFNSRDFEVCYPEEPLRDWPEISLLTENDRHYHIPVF
How it was run: as §1

OTUB1 = OTUB1 (UniProt Q96FW1)
Chain of OTUB1 (Q96FW1 whole entry): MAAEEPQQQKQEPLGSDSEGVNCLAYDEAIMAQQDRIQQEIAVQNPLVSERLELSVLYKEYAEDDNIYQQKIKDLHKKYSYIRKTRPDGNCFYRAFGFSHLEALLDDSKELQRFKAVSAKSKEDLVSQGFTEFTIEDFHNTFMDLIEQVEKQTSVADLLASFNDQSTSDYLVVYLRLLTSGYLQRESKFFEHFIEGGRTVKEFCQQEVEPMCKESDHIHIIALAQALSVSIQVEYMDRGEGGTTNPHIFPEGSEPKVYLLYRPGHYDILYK
How it was run: as §1

OTUD4 = target: T4, OTUD4 (UniProt Q01804)
T4 sequence (whole entry): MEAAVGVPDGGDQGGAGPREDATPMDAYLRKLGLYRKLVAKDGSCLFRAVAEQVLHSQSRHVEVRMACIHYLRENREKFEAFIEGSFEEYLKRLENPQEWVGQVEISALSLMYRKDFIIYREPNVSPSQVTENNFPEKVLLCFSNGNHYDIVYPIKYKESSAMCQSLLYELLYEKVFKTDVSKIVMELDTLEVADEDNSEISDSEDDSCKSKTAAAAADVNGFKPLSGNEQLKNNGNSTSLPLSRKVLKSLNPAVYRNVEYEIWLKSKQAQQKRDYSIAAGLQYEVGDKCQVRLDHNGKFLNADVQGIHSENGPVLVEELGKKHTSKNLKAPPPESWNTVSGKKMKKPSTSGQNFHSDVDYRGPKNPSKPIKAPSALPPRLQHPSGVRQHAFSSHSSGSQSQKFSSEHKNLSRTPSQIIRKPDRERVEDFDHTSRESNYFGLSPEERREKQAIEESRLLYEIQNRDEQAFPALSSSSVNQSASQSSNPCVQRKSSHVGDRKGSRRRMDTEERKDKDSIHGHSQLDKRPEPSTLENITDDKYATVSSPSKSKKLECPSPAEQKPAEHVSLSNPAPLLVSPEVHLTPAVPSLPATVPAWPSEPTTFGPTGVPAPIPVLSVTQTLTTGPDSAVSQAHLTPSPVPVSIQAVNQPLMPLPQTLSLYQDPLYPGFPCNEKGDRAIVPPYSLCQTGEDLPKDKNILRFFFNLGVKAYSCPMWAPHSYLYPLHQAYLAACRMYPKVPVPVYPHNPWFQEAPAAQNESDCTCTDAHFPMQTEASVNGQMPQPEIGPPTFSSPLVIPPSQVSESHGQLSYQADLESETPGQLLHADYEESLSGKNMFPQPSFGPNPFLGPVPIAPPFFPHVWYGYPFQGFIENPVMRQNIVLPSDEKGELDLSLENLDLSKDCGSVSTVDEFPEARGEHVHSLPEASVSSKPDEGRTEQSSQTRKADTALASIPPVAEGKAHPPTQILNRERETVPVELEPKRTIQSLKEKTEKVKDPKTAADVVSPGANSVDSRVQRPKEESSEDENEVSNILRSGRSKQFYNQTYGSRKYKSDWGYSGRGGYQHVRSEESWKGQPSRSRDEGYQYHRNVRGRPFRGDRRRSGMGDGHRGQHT
How it was run: as §1

OTUD5 = target: T5, OTUD5 (UniProt Q96G74)
T5 sequence (whole entry): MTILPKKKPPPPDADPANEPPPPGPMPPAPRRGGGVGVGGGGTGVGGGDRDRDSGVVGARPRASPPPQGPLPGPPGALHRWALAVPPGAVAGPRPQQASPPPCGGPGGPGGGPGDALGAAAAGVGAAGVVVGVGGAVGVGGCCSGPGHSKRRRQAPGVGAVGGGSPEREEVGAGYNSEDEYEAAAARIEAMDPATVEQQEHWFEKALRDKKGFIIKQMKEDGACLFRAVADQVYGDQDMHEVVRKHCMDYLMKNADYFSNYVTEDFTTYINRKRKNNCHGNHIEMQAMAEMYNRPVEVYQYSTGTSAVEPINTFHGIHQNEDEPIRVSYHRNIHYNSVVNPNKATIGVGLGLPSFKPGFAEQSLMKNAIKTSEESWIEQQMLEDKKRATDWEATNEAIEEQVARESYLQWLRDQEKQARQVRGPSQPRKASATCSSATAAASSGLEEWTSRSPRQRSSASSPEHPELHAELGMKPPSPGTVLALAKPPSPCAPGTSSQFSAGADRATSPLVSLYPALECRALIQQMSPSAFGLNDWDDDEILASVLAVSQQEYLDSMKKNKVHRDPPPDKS
How it was run: as §1

Structure (SMILES) | log2 ratio of Biotin-Ahx-Ub-VS probe labelling (ALG13) | log2 ratio of Biotin-Ahx-Ub-VS probe labelling (ATXN3) | log2 ratio of Biotin-Ahx-Ub-VS probe labelling (BAP1) | log2 ratio of Biotin-Ahx-Ub-VS probe labelling (EIF3F) | log2 ratio of Biotin-Ahx-Ub-VS probe labelling (EIF3H) | log2 ratio of Biotin-Ahx-Ub-VS probe labelling (FAM105A) | log2 ratio of Biotin-Ahx-Ub-VS probe labelling (OTUB1) | log2 ratio of Biotin-Ahx-Ub-VS probe labelling (OTUD4) | log2 ratio of Biotin-Ahx-Ub-VS probe labelling (OTUD5)
Cc1nc(CNC(=O)CCl)c2ccccn12.Cl | -0.085 | -0.101 | -0.847 | -0.26 | 0.233 | -0.142 | -0.107 | -0.199 | -0.159
Cc1ccccc1OCC(=O)N1CCN(C(=O)CCl)CC1 | -0.255 | -0.894 | -0.74 | -0.317 | 0.19 | 0.252 | -0.249 | 0.0744 | -0.161
O=C(CCl)NC1CCOc2ccccc21 (configuration not stated) | -0.044 | -0.806 | -2.55 (active) | -0.349 | 0.199 | 0.29 | -0.321 | -2.03 (active) | -0.73
Cc1cc(Cl)ccc1NC(=O)CCl | -0.00605 | -0.0857 | -3.02 (active) | 0.0767 | 0.0385 | 0.174 | -0.116 | -0.0791 | -0.0787
O=C(CCl)N1CCOCCC1c1ccccc1 (configuration not stated) | -0.00764 | 0.117 | -0.446 | -0.267 | 0.204 | 0.0466 | -0.0821 | -0.0459 | 0.0776
O=C(CCl)N1CCOC2(CCC2)CC1 | -0.588 | -0.29 | -0.305 | -0.12 | 0.0846 | -0.0165 | -0.14 | -0.374 | -0.595
O=C(CCl)N1CCC2(CCC(O)CC2)CC1 | -0.532 | -0.833 | -0.626 | -0.321 | 0.288 | 0.217 | -0.0501 | -0.206 | -0.29
Cc1ncc2c(n1)CCN(C(=O)CCl)C2 | -0.466 | -0.614 | -0.39 | -0.159 | 0.129 | 0.443 | -0.578 | -0.0123 | -0.606
